High-throughput results: PubChem BioAssay, Broad Institute
A1 inh: inducers of caspase activity in MEF A1-2A-BIM cells, primary screen, A1 inhibitor project, cell-based, CaspaseGlo luminescence; caspase-Glo luminescence, 3 h; percent of clofoctol signal, DMSO as zero; 21,000 tested, 0.51% active; caspase activation, % (no concentration beside the values);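 active = most replicate scores above 10, or exactly half above 10 with mean activity above 10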;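 note: effector caspase 3 and 7 activity cleaving a DEVD luciferin substrate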
BJeLR viability: BJeLR cell viability loss, primary screen, luminescence, CellTiterGlo ATP | BJeLR fibroblasts viability, 48 h; HRASV12, hTERT and SV40 LT/ST transformed | viability loss activity score, % (concentration not given with the values) | 30,000 tested, 0.64% active | AID 2275, 2010; in the data active = viability loss activity score above about 50%;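 note: higher score means fewer live cells and less ATP luminescence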
* marks the source's active call; other numbers are inactive results; ? = inconclusive; . = no result given. A selection: hits, their analogues and other compounds. The true share with any hit is near 0.86%.

SMILES	A1 inh	BJeLR viability
O=c1oc(Cl)c(Cl)c2ccccc12	5	55*
CCCc1ccc(-c2c(C)sc(N)c2C#N)cc1	12*	2
Cc1ccc(S(=O)(=O)N[C@@H](Cc2ccccc2)C(=O)CCl)cc1	16*	25
Nc1ncnc2c1c(I)cn2C1OC(CO)C(O)C1O (stereo not given)	26*	63*
COc1ccccc1NC(=O)Cc1coc2c(C)c(C)ccc12	0	-4
CN(C)CCNC(=O)c1ccc2c(c1)N(Cc1ccc(F)cc1)C(=O)c1ccccc1S2(=O)=O	.	4
CCOC(=O)c1ccc(Nc2cc(C)nc(C)c2C(=O)OCC)cc1	.	1
Cc1ccc(N(C)C(=O)Cn2c(=O)oc3cc(S(=O)(=O)N4CCCC4)ccc32)cc1	0	-6
c1ccc(CN(CCN(Cc2ccccn2)Cc2ccccn2)Cc2ccccn2)nc1	?	110*
Cc1ccc2nc(S/C=C/C(=O)c3ccccc3)[nH]c2c1	5	72*
C=CCc1ccc(O[C@@H]2O[C@H](CO[C@@H]3O[C@@H](C)[C@H](O)[C@@H](O)[C@H]3O)[C@@H](O)[C@H](O)[C@H]2O)c(O)c1	1	1
CN(C)CCCn1cc(C2=C(c3c[nH]c4ccccc34)C(=O)NC2=O)c2ccccc21	6	2
COc1cc(C2Nc3ccccc3S2)cc(OC)c1OC (stereo not given)	2	-3
COc1ccc(-n2nc3c(c2NC(=O)/C=C\c2ccc4c(c2)OCO4)CS(=O)(=O)C3)cc1	1	1
CC(=O)OC[C@]12[C@@H](OC(C)=O)C[C@@H]3[C@@H](OC(=O)c4ccccc4)[C@]1(OC3(C)C)[C@H](C)C[C@H](OC(=O)c1ccccc1)[C@@H]2OC(C)=O	-1	-2
CCC(Sc1nc2cc3c(cc2c(=O)n1Cc1ccco1)OCO3)C(=O)NCc1ccc(C)cc1 (stereo not given)	15*	6
Cc1[nH]c2ccccc2c1C(c1c(C)[nH]c2ccccc12)C(C)C	0	-2
Nc1nc(Cl)nc2c1ncn2C1C[C@@H](O)C(CO)O1 (stereo not given in full)	1	-17
CCOc1ccc(-c2c(C#N)c(N)nc(SCC(=O)c3ccc(Cl)cc3)c2C#N)cc1	16*	4
COc1ccccc1C1CC(=O)Nc2cc3c(cc21)CCC3 (stereo not given)	.	51*
CCOc1ccc(-c2nc3ccc(-c4nc5ccc(N6CCN(C)CC6)cc5[nH]4)cc3[nH]2)cc1	0	126*
Oc1c(C(c2ccncc2)N2CCCC2)ccc2cccnc12 (stereo not given)	5	31
COC(=O)c1ccc(/C=C2/Oc3ccccc3N(Cc3ccccc3F)C2=O)cc1	-1	2
CC1OC(O[C@H]2CC[C@@]3(C)C(CC[C@]4(C)C3CC=C3C5CC(C)(C)CC[C@]5(C(=O)OC5OC(CO)C(OC6OC(CO)C(O)C(O)C6O)C(O)C5O)CC[C@]34C)C2(C)C)C(O)C(O)C1OC1OCC(O)(COC2OCC(O)C(OC3OCC(OC4OCC(O)(CO)C4O)C(O)C3O)C2O)C1O (stereo not given in full)	0	-5
C[C@H]1CC[C@@H]2[C@@H](C(=O)c3c(O)c([C@]4(O)CC[C@@H](O)[C@H]5O[C@H]54)cn(O)c3=O)[C@@H](C)C=C[C@H]2C1	46*	53*
SMILES	A1 inh	BJeLR viability
Cc1ccc(S(=O)(=O)Nc2cccc3c2O[C@@H](CN(C)Cc2ccc(-c4ccccc4)cc2)[C@@H](C)CN([C@@H](C)CO)C3=O)cc1	.	-6
CNC1CCc2cc(OC)c(OC)c(OC)c2-c2ccc(OC)c(=O)cc21 (stereo not given)	5	59*
Cc1cc(N2C(=O)c3c(c(C)n(C)c3C)C2C(=O)NC2CCC(C)CC2)ccc1Br (stereo not given)	0	-1
CC1=CC(C)(C)N(C(=O)Nc2ccc(C)cc2)c2ccccc21	.	3
Cc1ccccc1NC(=O)c1cccc(Cn2cc(C(F)(F)F)ccc2=O)c1	1	-2
O=C(Nc1ccc([N+](=O)[O-])cc1Cl)c1cc(Cl)ccc1O	-7	99*
COc1c(O[C@@H]2O[C@H](CO)[C@@H](O)[C@H](O)[C@H]2O)cc2c(c1OC)-c1ccc(SC)c(=O)cc1C(NC(C)=O)CC2 (stereo not given in full)	-1	-5
C[C@H]1CN([C@@H](C)CO)C(=O)c2cccc(NC(=O)Nc3ccccc3)c2O[C@H]1CN(C)C(=O)Nc1ccc(F)cc1	.	5
CCOC(=O)c1sc2sc(C(=O)OCC)c(-c3ccc(Cl)cc3)c2c1N	0	-2
C=CCOc1ccccc1OCC(O)CNC(C)C (stereo not given)	-1	56*
O=C(CSc1nnc2scc(-c3ccc(Cl)cc3)n12)c1ccc2c(c1)OCO2	0	4
Cc1nc(Oc2ccc3c(C)cc(=O)oc3c2)c2c3c(sc2n1)CCC3	-1	3
C=C1C(=O)OC2/C=C(\CO)C(OC(C)=O)C/C=C(/C)CC(OC(=O)/C(C)=C\CO)C12 (stereo not given)	1	34
O=C(CCn1c(SCc2ccc(F)cc2)nc2c(sc3ccccc32)c1=O)NCC1CCCO1 (stereo not given)	.	-2
O=C(NCc1cccnc1)c1ccc(/C=C2\Sc3ccccc3N(Cc3ccccc3F)C2=O)cc1	.	123*
CC1CCN(S(=O)(=O)c2ccc3c(c2)c(=O)c(C(=O)N(C)Cc2ccccc2)cn3C)CC1	.	-2
COc1ccc(CCNc2nc(SCC(=O)c3ccc(F)cc3)nc3ccccc23)cc1OC	16*	-3
COc1ccc2c(c1O)CN(C)CCc1cc3c(cc1C(=O)C2)OCO3	0	-2
CN(C)c1ccc(C(=C2C=CC(=[N+](C)C)C=C2)c2ccc(N(C)C)cc2)cc1	58*	127*
C[C@H](CO)N1C[C@H](C)[C@@H](CN(C)S(=O)(=O)c2cn(C)cn2)Oc2ccc(NC(=O)c3ccncc3)cc2C1=O	0	4
CC(=O)O[C@H]1C(=O)[C@@]2(C)C([C@H](OC(=O)c3ccccc3)[C@]3(O)C[C@H](OC(=O)[C@H](O)[C@@H](NC(=O)c4ccccc4)c4ccccc4)C(C)=C1C3(C)C)[C@]1(OC(C)=O)CO[C@@H]1C[C@@H]2O (stereo not given in full)	2	50*
CC1=C(c2ccc(C)cc2)S(=O)(=O)NC1=NC(C)C12CC3CC(CC(C3)C1)C2 (stereo not given)	0	-4
C[C@@H]1CN([C@H](C)CO)C(=O)c2cc(NC(=O)Nc3ccc(C(F)(F)F)cc3)ccc2O[C@@H]1CN(C)C(=O)Nc1ccc(F)cc1	0	-2
N#CC1=C(N)N(c2sc3c(c2C#N)CCCC3)C2=C(CCC2)C1(C(F)(F)F)C(F)(F)F	-2	5
O=C(NCc1ccccc1)C1CCN(Cc2cnn(-c3ccccc3)c2-n2cccc2)CC1	0	1
SMILES	A1 inh	BJeLR viability
CC(C)NC(=O)N(C)C[C@H]1Oc2c(NC(=O)Nc3cccc4ccccc34)cccc2C(=O)N([C@@H](C)CO)C[C@@H]1C	.	-4
Cc1cc(C(=O)O)nn1-c1ccccc1	0	1
CCc1nc(N)nc(N)c1-c1ccc(Cl)cc1	0	77*
CCOC(=O)CCc1c(C)c(C#N)c2nc3ccccc3n2c1Cl	.	88*
Cc1cc[n+](Cc2ccccn2)c(N)c1	0	6
O=C1c2c(O)ccc(O)c2C(=O)c2c(NCCNCCO)ccc(NCCNCCO)c21	0	110*
Cc1cccc(Cn2c(CCNC(=O)C(C)(C)C)nc3ccccc32)c1	-1	1
